# Laboratory results from ChEMBL document CHEMBL5308504, “Tm Shift (DSF) assay results for EUbOPEN Chemogenomics Library” (2023).
# Legend:
# [1] = molecular target: Bromodomain-containing protein 4 (Homo sapiens) (UniProt O60885); details: Compound concentration 20.0 uM, Protein concentration 2.0 uM, Result type QC Liability
# [2] = molecular target: T1, Transcription intermediary factor 1-alpha (Homo sapiens) (UniProt O15164); details: Compound concentration 20.0 uM, Protein concentration 2.0 uM, Result type QC Liability
# T1 sequence (whole entry): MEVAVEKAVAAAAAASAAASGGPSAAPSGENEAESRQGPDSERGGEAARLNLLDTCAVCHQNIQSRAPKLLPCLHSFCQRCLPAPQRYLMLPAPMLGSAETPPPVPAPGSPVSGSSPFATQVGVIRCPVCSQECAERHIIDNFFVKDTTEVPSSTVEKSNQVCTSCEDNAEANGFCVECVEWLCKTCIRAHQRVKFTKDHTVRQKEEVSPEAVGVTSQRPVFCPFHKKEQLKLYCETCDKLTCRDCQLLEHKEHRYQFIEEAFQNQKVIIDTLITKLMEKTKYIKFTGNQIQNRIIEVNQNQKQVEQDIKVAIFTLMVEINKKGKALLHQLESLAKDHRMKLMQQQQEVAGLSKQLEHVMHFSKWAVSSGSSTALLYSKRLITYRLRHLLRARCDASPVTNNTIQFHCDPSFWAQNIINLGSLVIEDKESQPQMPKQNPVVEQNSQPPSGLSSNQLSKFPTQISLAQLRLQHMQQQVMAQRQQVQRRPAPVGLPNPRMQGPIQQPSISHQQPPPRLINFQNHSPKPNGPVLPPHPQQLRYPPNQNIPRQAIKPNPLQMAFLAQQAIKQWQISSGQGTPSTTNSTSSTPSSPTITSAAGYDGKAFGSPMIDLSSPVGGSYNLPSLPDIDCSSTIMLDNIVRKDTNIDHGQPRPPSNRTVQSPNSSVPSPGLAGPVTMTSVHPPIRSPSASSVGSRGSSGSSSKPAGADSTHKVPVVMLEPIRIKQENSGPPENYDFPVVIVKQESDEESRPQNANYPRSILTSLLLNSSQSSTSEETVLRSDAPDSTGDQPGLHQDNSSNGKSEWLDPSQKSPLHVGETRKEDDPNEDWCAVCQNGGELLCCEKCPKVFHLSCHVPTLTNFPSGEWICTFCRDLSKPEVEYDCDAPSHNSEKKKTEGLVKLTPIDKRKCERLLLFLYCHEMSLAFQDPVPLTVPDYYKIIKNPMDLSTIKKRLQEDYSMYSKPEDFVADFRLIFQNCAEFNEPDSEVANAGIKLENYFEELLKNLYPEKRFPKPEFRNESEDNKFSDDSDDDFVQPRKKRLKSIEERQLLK
Structure (SMILES),ΔTm [1] [°C],ΔTm [2] [°C]
CN(C1CCc2c(c3ccccc3n2CC(=O)O)C1)S(=O)(=O)c1ccc(F)cc1 (configuration not stated),-1.34,-0.54
Cc1nc(Nc2cnn(C3CCNCC3)c2)nc2c1N(C)C(=O)c1cc3ccccc3cc1N2C,-2.15,-2.83
CCOC(=O)c1ccc(CN(Cc2ccc(-c3cccc(S(C)(=O)=O)c3)cc2)S(=O)(=O)c2c(C)cc(C)cc2C)o1,-4.78,0.5
COc1ccccc1Nc1nc(-c2nn(Cc3c(F)cc(OCCCO)cc3F)c3ccccc23)ncc1OC,-0.6,-1.94
O=C(NCCS(=O)(=O)c1ccc(C(F)(F)F)cn1)c1ccc(Cl)cc1,-3.11,-2.42
CSc1ccc(C(=O)/C=C/c2cc(C)c(OC(C)(C)C(=O)O)c(C)c2)cc1,-3.49,-3.46
Cc1cc2c(-c3ccco3)cnc(N[C@@H]3CCN(C)C[C@H]3C(=O)NC3CCCCC3)c2[nH]c1=O,13.3,-4.37
COc1cccc(Cn2cc(C(=O)Nc3ccc(C)c(S(=O)(=O)N4CCOCC4)c3)c(-c3ccc(C)cc3)n2)c1,1.27,4.1
Cc1cc(-c2nc(-c3ccc(OC(F)(F)F)cc3)no2)nn1Cc1ccnc(N2CCN(C3CC3)CC2)c1,0.31,0.28
CCOC(=O)N1CCC(CN(Cc2ccc(Cl)cc2)Cc2ccc([N+](=O)[O-])s2)C1 (configuration not stated),-2.61,-4.19
CCOC(=O)C1Cc2ccccc2CN1C(=O)c1ccc(SC)s1 (configuration not stated),-2.7,-3.41
COc1ccc(-c2cc3c(C)nc(N)nc3n([C@H]3CC[C@H](OCCO)CC3)c2=O)cn1,-0.11,-2.05
CCc1ccc(-c2ncn(CC3(F)CCN(C)CC3)c2-c2ccnc3[nH]ccc23)nc1,-2.66,-2.61
COc1cc2nc(-c3cc(F)ccc3O)nc(N[C@@H]3CNC[C@H]3C(C)(C)O)c2cc1OC,1.15,-1.27
FC(F)c1cncc(-c2ccc3ncc4nnc(C5=CCCOCC5)n4c3c2)c1,-0.98,0.23
Nc1ncc2c(n1)-c1c([nH]c3ccc(C4CC4)cc13)CCCC2,-1.04,-1.92
CCOc1cc(CC(=O)N[C@@H](CC(C)C)c2ccccc2N2CCCCC2)ccc1C(=O)O,-0.4,-1.24
O=C(Nc1ccc(OC(F)(F)Cl)cc1)c1cnc(N2CC[C@@H](O)C2)c(-c2cc[nH]n2)c1,0,-3.05

Structure (SMILES),ΔTm [1] [°C],ΔTm [2] [°C]
CC(=O)c1ccc2c(c1)/C(=C(/Nc1cccc(C#N)c1)c1ccc3c(c1)OCCO3)C(=O)N2,-1.21,-2.47
CC(=O)Nc1nc(C)c(S(=O)(=O)Nc2ccc(C(O)(C(F)(F)F)C(F)(F)F)cc2)s1,-1.81,-0.92
Fc1ccc(-c2nc(-c3c(F)cccc3F)[nH]c2-c2ccncc2)cc1,0.95,-2.15
COc1c(-c2cn(C3CCC(=O)NC3=O)nn2)csc1C(=O)N1CCCC1 (configuration not stated),-0.9,-2.25
CC(=O)c1c(C)c2cnc(Nc3ccc(N4CCN(CCCCNC(=O)COc5cccc6c5C(=O)N(C5CCC(=O)NC5=O)C6=O)CC4)cn3)nc2n(C2CCCC2)c1=O (configuration not stated),-0.38,-3.15
CC(C)c1nc2c(c3c1[C@@H](c1ccc(C(F)(F)F)cc1)OC31CCOCC1)[C@@H](O)CC(C)(C)C2,-1.67,0.17
O=C(Cc1ccccc1[N+](=O)[O-])Nc1ccc(-c2ccc(C(O)(C(F)(F)F)C(F)(F)F)cc2F)cc1,-0.72,0.45
NC(=O)c1ccc(-c2nc(-c3ccc4c(c3)OCCO4)c(-c3ccccn3)[nH]2)cc1,-0.56,-0.21
CN(C)C(=O)Cn1cc(-c2nc([C@@](C)(c3ccc(-c4cnc(N)nc4)cc3)C3CC3)no2)cn1,-1.9,0.31
COc1ccc(C(=O)N[C@H](C)c2cccc(C(=O)Nc3nc4c(s3)CN(C)CC4)c2)cc1C,-1.18,-2.54
Cc1nn(-c2ccccc2)c(Nc2ccccc2C(=O)O)c1-c1cc2nccnc2c(F)c1F,-1.68,0.83
CCN(CC)C(=O)C1CN2CCc3cc(OC)c(OC)cc3C2CC1OC(C)=O (configuration not stated),-0.18,0.29
CC(=O)N1CCN([C@H]2CCC[C@@H](NC(=O)c3cc4c(F)ccc(C)c4[nH]3)C2)CC1,-1.7,-1.5
COc1c(OCCCN2CCOCC2)ccc2c1N=C(NC(=O)c1cnc(N)nc1)N1CCN=C21,-0.74,-2.86
CC(C)C(=O)N[C@@H]1CCN(C(=O)Nc2nc3c(s2)-c2nc(-c4ccccc4Cl)ncc2CC3)C1,-0.28,-3.41
CC#CCC(C)[C@H](O)/C=C/[C@@H]1[C@H]2C/C(=C/CCCC(=O)O)C[C@H]2C[C@H]1O (some centres not stated),-2.19,0.19
C=CC1C[C@]1(NC(=O)[C@@H]1C[C@@H](Oc2cc(-c3csc(NC(=O)C(C)C)n3)nc3c(Br)c(OC)ccc23)CN1C(=O)[C@@H](NC(=O)OC1CCCC1)C(C)(C)C)C(=O)O (some centres not stated),1.06,2.85
COc1cc(CN(CCN)C(=O)N[C@@H](C)c2ccccc2)ccc1OCc1ccccc1,-1.26,-0.9
